In PubChem BioAssay (EPA / NIEHS):
Calls of active or inactive are those of the source. How the source made its calls: active means hit-call score of the fitted dose curve at least 0.9, where 1 is the maximum; inactive means score below 0.9.

What was measured:
[1] = ATG_NFI_CIS: Attagene CIS-FACTORIAL HepG2 Assay for human Nuclear Factor I (NFI) (AID 2282989); settings: HepG2 cis-regulatory reporter, NFI response element transcription; actives raise or lower the signal
Method in brief: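 After transient transfection of HepG2 with cis-promoter reporter constructs and 24 h dosing, RNA is reverse-transcribed, amplified, 6-FAM end-labelled and HpaI-digested before capillary analysis. Bidirectional curve fitting against DMSO.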

[2] = biological target: Myc proto-oncogene protein (Homo sapiens) (UniProt P01106); test: ATG_Myc_CIS: Attagene CIS-FACTORIAL HepG2 Assay for human Myelocytomatosis (Myc) Proto-Oncogene Transcription Factor (AID 2282990); settings: HepG2, Attagene cis-reporter transcription factor activity; actives raise or lower the signal
Method in brief: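 Read-out: fluorescent reporter mRNA fragments resolved by capillary electrophoresis after RT-PCR. Human HepG2 liver cells carried transfected cis-element reporter units and were dosed for 24 h. Gain or loss of signal fitted relative to DMSO baseline.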

[3] = ATG_NRF2_ARE_CIS: Attagene CIS-FACTORIAL HepG2 Assay for human Nuclear Factor Erythroid 2 Related Factor 2 (NFR2) response to Antioxidant Response Elements (ARE) (AID 2282992); settings: HepG2 Attagene ARE/NRF2 reporter, transcription factor activity; actives raise or lower the signal
Method in brief: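 HepG2 cells transiently transfected with multiplexed cis-regulated reporter transcription units measure endogenous transcription factor activity. Reporter mRNA at 24 h is quantified by RT-PCR, fluorescent labelling and capillary electrophoresis, with bidirectional fitting relative to DMSO.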

[4] = ATG_Oct_MLP_CIS: Attagene CIS-FACTORIAL HepG2 Assay for human Octamer-Binding Transcription Factor (Oct) (AID 2282993); settings: HepG2 Attagene cis-factorial Oct reporter, mRNA; actives raise or lower the signal
Method in brief: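 Cells of the HepG2 line express promoter-controlled reporter sequences whose mRNA levels, after 24 h treatment, are measured by RT-PCR and capillary electrophoresis. Increases and decreases are scored relative to DMSO.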

[5] = biological target: Cellular tumor antigen p53 (Homo sapiens) (UniProt P04637); test: ATG_p53_CIS: Attagene CIS-FACTORIAL HepG2 Assay for human p53 Transcription Factor (AID 2282994); settings: HepG2 p53 cis-element reporter, Attagene mRNA; actives raise or lower the signal
Method in brief: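 HepG2 cells transiently transfected with multiplexed cis-regulated reporter transcription units read endogenous TF activity. After 24 h compound exposure, reporter mRNA was quantified by RT-PCR, fluorescent labelling, HpaI digestion and capillary electrophoresis; bidirectional fits versus DMSO baseline.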

[6] = BSK_3C_TissueFactor: BioMAP Diversity Plus: 3C Assay for Tissue Factor Biomarker Activity (AID 2282997); settings: BioMAP 3C HUVEC, tissue factor biomarker readout; actives raise or lower the signal
Method in brief: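 Human vascular primary cells (umbilical vein endothelium) received test chemical; Tissue Factor was determined by ELISA at 24 h, and both gain and loss of signal versus DMSO were fitted.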

[7] = BSK_3C_uPAR: BioMAP Diversity Plus: 3C Assay for Urokinase-type plasminogen activator receptor (uPAR) Biomarker Activity (AID 2282998); settings: BioMAP 3C HUVEC, uPAR biomarker ELISA; actives raise or lower the signal
Method in brief: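 Endothelial primary cells of human umbilical vein origin received test chemical; 24 h later uPAR was assayed by ELISA. Fitting was bidirectional, DMSO as negative control.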

[8] = BSK_3C_VCAM1: BioMAP Diversity Plus: 3C Assay for Vascular cell adhesion molecule 1 (VCAM1) Biomarker Activity (AID 2282999); settings: BioMAP 3C HUVEC, VCAM1 ELISA, cytokine-stimulated; actives raise or lower the signal
Method in brief: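 Human umbilical vein endothelial cells (3C system), biomarker read by ELISA 24 h after dosing; bidirectional fit against DMSO baseline. Cytotoxicity tracked by SRB total-protein staining in parallel cultures at biomarker time.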

[9] = BSK_4H_Eotaxin3: BioMAP Diversity Plus: 4H Assay for Eotaxin 3 Biomarker Activity (AID 2283000); settings: primary human endothelial cells (HUVEC); actives raise or lower the signal
Method in brief: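 Readout is Eotaxin-3 (CCL26) level by ELISA in primary human umbilical vein endothelial cells harvested 24 h after chemical exposure; activity fitted in both directions against DMSO control.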

[10] = ATG_NF_kB_CIS: Attagene CIS-FACTORIAL HepG2 Assay for human Nuclear Factor Kappa B (NF-kB) (AID 2282991); settings: HepG2 Attagene cis-factorial NF-kB reporter mRNA; actives raise or lower the signal
Method in brief: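 HepG2 cells transfected with cis-promoter-driven reporter units, so endogenous transcription factor activity is measured. Reporter mRNA quantified 24 h after dosing by RT-PCR and capillary electrophoresis, with bidirectional fitting against DMSO.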

Measured: AC50

Sequence of Myc proto-oncogene protein (Homo sapiens) (P01106 whole entry, looked up, the tested form may be a part): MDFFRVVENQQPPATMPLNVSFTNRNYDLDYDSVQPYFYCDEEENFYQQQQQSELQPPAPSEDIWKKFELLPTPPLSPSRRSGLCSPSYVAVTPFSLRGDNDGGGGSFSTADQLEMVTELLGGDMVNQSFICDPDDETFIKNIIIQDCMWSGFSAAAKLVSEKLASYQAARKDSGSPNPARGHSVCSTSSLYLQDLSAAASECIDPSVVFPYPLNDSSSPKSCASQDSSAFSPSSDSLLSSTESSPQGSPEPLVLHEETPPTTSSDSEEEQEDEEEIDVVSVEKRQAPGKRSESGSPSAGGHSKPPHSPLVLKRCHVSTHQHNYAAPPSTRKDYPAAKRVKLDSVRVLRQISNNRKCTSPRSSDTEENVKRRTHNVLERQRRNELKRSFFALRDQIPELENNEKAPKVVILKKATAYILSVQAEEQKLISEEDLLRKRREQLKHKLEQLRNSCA
Sequence of Cellular tumor antigen p53 (Homo sapiens) (P04637 whole entry, looked up): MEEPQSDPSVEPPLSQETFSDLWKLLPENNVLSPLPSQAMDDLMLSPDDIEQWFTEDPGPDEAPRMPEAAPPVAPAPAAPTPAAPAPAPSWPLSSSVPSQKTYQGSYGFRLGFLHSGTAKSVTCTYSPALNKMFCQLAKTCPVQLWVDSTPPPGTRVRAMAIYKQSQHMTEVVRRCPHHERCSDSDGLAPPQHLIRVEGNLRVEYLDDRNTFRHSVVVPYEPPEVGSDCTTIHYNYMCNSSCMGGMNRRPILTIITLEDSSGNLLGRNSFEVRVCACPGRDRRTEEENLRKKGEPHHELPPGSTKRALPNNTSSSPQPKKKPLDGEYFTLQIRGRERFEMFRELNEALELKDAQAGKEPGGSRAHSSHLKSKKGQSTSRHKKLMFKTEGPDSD

O=C(O)c1cn(-c2ccc(F)cc2)c2cc(N3CCNCC3)c(F)cc2c1=O
not listed: [10]
inactive: all other assays above

CCCCCCC#CC(=O)OC
inactive: [1] | [2] | [4]

C=O
inactive: [1] | [10] | [3] | [4]

COC(=O)c1ccc(C)cc1
not listed: [10]
inactive: all other assays above

C=CC(=O)OCCn1c(=O)n(CCOC(=O)C=C)c(=O)n(CCOC(=O)C=C)c1=O
active: [4] 8.38 µM | [5] 24.3 µM
inactive: [1] | [2]

CC(C)=CCO
inactive: [1] | [2] | [3] | [5]

Nc1nc2ccc([N+](=O)[O-])cc2s1
active: [3] 56.5 µM
inactive: [1] | [10] | [4]

CC(C)C1CCC(O)CC1 (stereo not drawn)
inactive: [1] | [2] | [5]

OCc1cccnc1
inactive: [1] | [10] | [3] | [4]

COc1ccc(Cl)cc1C
inactive: [1] | [2] | [3] | [4] | [5]

CC1=CCC(O)(C(C)C)CC1 (stereo not drawn)
inactive: [1] | [2] | [3] | [4] | [5]

O=[N+]([O-])c1cc(C(F)(F)F)ccc1Cl
active: [3] 50.9 µM
not listed: [10]
inactive: all other assays above

CCOC(=S)SSC(=S)OCC
inactive: [1] | [2] | [3] | [4] | [5]

O=C[C@H](O)[C@H](O)[C@H](O)CO
inactive: [1] | [2] | [5]

CC(C)=CCCC(C)CC=O (stereo not drawn)
inactive: [1] | [2] | [4] | [5]

C=C(C)C(=O)O
inactive: [1] | [2] | [3] | [4] | [5]

CCCCCCCCC=O
not listed: [10]
inactive: all other assays above

CC(C)(CO)[N+](=O)[O-]
inactive: [1] | [2] | [4]

CC(C)=CCC[C@H](C)CC=O
inactive: [1] | [2] | [4] | [5]

OCCOc1cccc(OCCO)c1
inactive: [1] | [10] | [3] | [4]

CC(=O)/C=C/C1=C(C)CCCC1(C)C
active: [3] 27.7 µM
not listed: [5] | [10]
inactive: all other assays above

CC(C)(COC(=O)c1ccccc1)COC(=O)c1ccccc1
active: [6] 11.4 µM | [7] 34 µM | [9] 29.5 µM
not listed: [5] | [10]
inactive: all other assays above

CC(C)c1ccc(C(C)C)cc1
active: [3] 162 µM | [5] 158 µM | [6] 29.4 µM | [7] 31.6 µM | [8] 35.3 µM | [9] 36 µM
inactive: [1] | [2] | [4]

CN1Cc2c(N)cccc2C(c2ccccc2)C1 (stereo not drawn)
inactive: [1] | [2] | [4]

CCC(=O)OCc1ccccc1
not listed: [10]
inactive: all other assays above

CCCCCCCCCCC(CO)CCCCCCCC (stereo not drawn)
inactive: [1] | [2] | [3] | [4] | [5]

C[C@]12CC[C@H]3[C@@H](CCC4=CC(=O)CC[C@@]43C)[C@@H]1CC[C@@H]2C(=O)CO
inactive: [1] | [10] | [3] | [4]
active: [5] 42.5 µM

CC(=O)OCC=Cc1ccccc1
inactive: [1] | [4] | [5]

CN1[C@@H]2CC(OC(=O)[C@H](CO)c3ccccc3)C[C@H]1[C@@H]1O[C@@H]12 (stereo partly drawn)
inactive: [2] | [4] | [5]

Nc1cc(Cl)c(O)c(Cl)c1
inactive: [1]
active: [10] 46.8 µM | [3] 26.5 µM | [4] 100 µM | [5] 144 µM

OCCN1CCNCC1
inactive: [1] | [3] | [4] | [5]

S=C(S)NCCNC(=S)S
inactive: [1] | [4]

C=C[Si](OCC)(OCC)OCC
not listed: [2]
inactive: all other assays above
